NIH3T3 tox = Cytotoxic Profiling in NIH 3T3 Cell Line of Diverse Libraries Using Quantitative High-Throughput Screening. NIH 3T3 viability, CellTiter-Glo ATP luminescence, 48-72 h. Potency, µM (highest dose often 96.7 µM), inactives show at the top dose activity change, negative = cytotoxicity, most hits filed as inhibitors. 94,000 compounds, 4.3% hits. AID 1345082, 2018; also: % is scaled to controls: 0 for no effect and ±100 for the full control effect; nearly all actives have a fitted effect of over 55% in size
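ATP-dependent luminescence (CellTiter-Glo) served as the viability signal for NIH 3T3 cells treated with compound for 48 or 72 hr at 37 °C.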
NPR1 antag = Natriuretic polypeptide receptor (hNpr1) antagonism - Primary qHTS; Atrial natriuretic peptide receptor 1 (Homo sapiens), P16066; HEK293 hNpr1 GloSensor cGMP, ANP-stimulated luminescence; Potency, µM (doses to about 46.3 µM), inactives show at the highest dose activity change, negative = inhibition, hits mostly inhibitors; 76,000 compounds, 1.6% hits; calls by dose curve; also: % is scaled to controls: 0 for no effect and ±100 for the full control effect; nearly all actives have a fitted effect of over 60% in size
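Compound pre-incubated 30 min at room temperature on GloSensor-loaded HEK293 cells stably carrying hNpr1 and the pGS-40F cGMP biosensor. Stimulation uses hNppA at 0.1 nM final; luminescence is taken at baseline and 20 min post-agonist.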
GPT2 inh = Primary qHTS assay for inhibitors of Glutamate pyruvate transaminase 2 (GPT2). Alanine aminotransferase 2 (Homo sapiens), Q8TD30. Recombinant GPT2, coupled pyruvate oxidase/HRP Amplex Red fluorescence. Potency, µM (highest dose often 57.7 µM), for the others: top-dose activity change, negative = inhibition, actives largely listed as inhibitors. 100,000 compounds, 0.25% hits. AID 1671188, 2021; also: % is scaled to controls: 0 for no effect and ±100 for the full control effect; nearly all actives have a fitted effect of over 60% in size
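GPT2 10ng/uL, a-KG 250uM, L-Ala 2mM, HEPES pH7.5 + 0.0001% Tween; 30 min RT. Then Amplex mix (PO/HRP/ThPP), 30 min RT dark, fluorescence. AOA 50uM used as positive control.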
HEK cytotox = Cytotoxic Profiling in HEK 293 Cell Line of Diverse Libraries Using Quantitative High-Throughput Screening. HEK 293 viability, ATP luminescence (CellTiter-Glo), 48-72 h. Potency, µM (series often up to 115 µM), for the others: top-dose activity change, negative = cytotoxicity, usual class: inhibitors. 94,000 compounds, 6.6% hits; also: % is scaled to controls: 0 for no effect and ±100 for the full control effect; nearly all actives have a fitted effect of over 60% in size
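HEK 293 cells seeded at 250 cells/well were exposed to compound for 48 or 72 hr at 37 degree Celsius. Viability taken as ATP content by CellTiter-Glo luminescence.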
Luciferase inh = Firefly luciferase inhibition profiling of diverse chemical library using quantitative high-throughput screening. Luciferin 4-monooxygenase (Photinus pyralis), P08659. purified P. pyralis luciferase, luminescence, biochemical. Potency, µM (doses to about 115 µM), most hits filed as inhibitors. 76,000 compounds, 2.5% hits; also: % is scaled to controls: 0 for no effect and ±100 for the full control effect; nearly all actives have a fitted effect of over 65% in size
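Purified 10nM P. pyralis luciferase with 10uM D-luciferin and 10uM ATP in 50mM Tris acetate pH 7.5, 10mM Mg acetate, 0.01% Tween-20, 0.05% BSA. qHTS titration; luminescence read by CCD imager.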
Npr1 antag conf = Natriuretic polypeptide receptor (hNpr1) antagonism - Confirmation. AID 1347044, 2019. HEK293 hNpr1 cGMP GloSensor luminescence, ANP-stimulated. shares compounds with NPR1 antag. 1,400 compounds, 76% hits. Potency, µM (series often up to 57.6 µM), for the others: at the top dose activity change, negative = inhibition, hits mostly inhibitors; calls by dose curve; also: nearly all actives have a fitted effect of over 70% in size
Npr2 selectivity = Natriuretic polypeptide receptor (hNpr2) antagonism - Subtype selectivity assay; shares compounds with NPR1 antag; HEK293 hNpr2 GloSensor cGMP luminescence, CNP-stimulated; Potency, µM (series often up to 57.6 µM), without a hit: at the top dose activity change, negative = inhibition, most hits filed as inhibitors; 1,400 compounds, 67% hits; AID 1347046, 2019; calls by dose curve; also: nearly all actives have a fitted effect of over 70% in size
Target sequence (P20594 whole entry, looked up): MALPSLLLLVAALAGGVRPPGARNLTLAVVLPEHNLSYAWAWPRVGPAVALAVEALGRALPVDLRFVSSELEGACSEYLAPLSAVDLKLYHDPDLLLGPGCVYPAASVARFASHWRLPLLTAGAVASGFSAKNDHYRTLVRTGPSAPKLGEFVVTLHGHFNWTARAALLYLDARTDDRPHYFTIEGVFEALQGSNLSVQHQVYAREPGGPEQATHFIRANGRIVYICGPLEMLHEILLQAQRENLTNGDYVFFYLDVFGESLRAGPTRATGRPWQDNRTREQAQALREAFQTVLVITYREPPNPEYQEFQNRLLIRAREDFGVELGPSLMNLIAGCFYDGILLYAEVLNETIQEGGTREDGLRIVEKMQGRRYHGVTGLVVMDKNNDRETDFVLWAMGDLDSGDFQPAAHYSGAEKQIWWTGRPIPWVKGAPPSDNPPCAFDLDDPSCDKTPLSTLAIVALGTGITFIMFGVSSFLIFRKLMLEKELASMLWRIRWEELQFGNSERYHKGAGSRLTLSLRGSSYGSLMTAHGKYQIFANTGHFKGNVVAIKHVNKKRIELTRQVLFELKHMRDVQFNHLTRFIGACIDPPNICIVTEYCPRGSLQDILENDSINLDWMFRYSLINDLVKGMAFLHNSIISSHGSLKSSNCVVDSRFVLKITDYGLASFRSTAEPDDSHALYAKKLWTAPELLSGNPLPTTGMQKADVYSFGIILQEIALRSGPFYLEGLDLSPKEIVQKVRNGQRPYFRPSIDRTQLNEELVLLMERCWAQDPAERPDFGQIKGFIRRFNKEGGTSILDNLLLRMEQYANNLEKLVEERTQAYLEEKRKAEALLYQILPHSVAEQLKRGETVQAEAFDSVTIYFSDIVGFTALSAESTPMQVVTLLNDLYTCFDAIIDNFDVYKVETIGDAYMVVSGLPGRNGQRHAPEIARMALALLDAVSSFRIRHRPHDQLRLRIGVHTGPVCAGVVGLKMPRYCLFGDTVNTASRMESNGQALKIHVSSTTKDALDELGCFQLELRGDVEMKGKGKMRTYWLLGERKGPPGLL
FLuc counter = Natriuretic polypeptide receptor (hNpr1) antagonism - Confirmation firefly luciferase (FLuc) inhibition counterscreen. 1,400 compounds, 0.7% hits. purified FLuc enzyme, luminescence, Km substrate. Potency, µM (top dose mostly 57.6 µM), for inactives: top-dose activity change, negative = inhibition, hits mostly inhibitors. shares compounds with NPR1 antag; also: 0% is about no effect
GloSensor cGMP = Natriuretic polypeptide receptor (hNpr1) antagonism - Counterscreen GloSensor control cell line. 1,400 compounds, 69% hits. Potency, µM (highest dose often 57.6 µM), for inactives: at the top dose activity change, negative = inhibition, most hits filed as inhibitors. HEK293 GloSensor cGMP, SNP-stimulated, luminescence. AID 1347051, 2019. shares compounds with NPR1 antag; calls by dose curve; also: % is scaled to controls: 0 for no effect and ±100 for the full control effect; nearly all actives have a fitted effect of over 70% in size
Numbers without * were called inactive; i = inactive; ? = inconclusive; . = no result given; [ ] = dose if it differs, or a comment. Hits are enriched below; roughly 10% of the tested compounds scored in any of these assays. Unless noted, calls follow the shape of the dose curve; as a rule, active = well fitted curve in the direction sought with a large enough effect; inconclusive = small, poorly fitted or top-dose-only effect, or another doubt; inactive = no such curve, though single readings can be large; an effect the other way counts as inactive or inconclusive. Potency is read from the fitted curve at half-maximal effect.

SMILES	NIH3T3 tox	NPR1 antag	GPT2 inh	HEK cytotox	Luciferase inh	Npr1 antag conf	Npr2 selectivity	FLuc counter	GloSensor cGMP
O=C(Cc1ccc(F)cc1)N1CCC(Cc2nc(-c3ccc(F)cc3)no2)CC1	?	13µM*	-4%	?	i	14µM*	14µM*	3%	11µM*
CN1[C@@H](c2ccc(Cl)cc2)[C@@H](C(=O)NCCc2cnc[nH]2)C[C@@]1(C)C(=O)O	i	2%	0%	1%	i	.	.	.	.
O=C(Nc1ccccc1)O[C@@H]1CO[C@H]2[C@@H]1OC[C@@H]2n1nnnc1SC1CCCC1	-25%[174 µM]	?	2%[88.5 µM]	?	i	.	.	.	.
CN(c1ccccc1)c1ccc2nnc(-c3ccc(F)cn3)n2n1	?	-8%[70.6 µM]	-6%[88.5 µM]	?	i	.	.	.	.
Cc1nn(-c2ccccn2)c(C)c1[C@@H]1C=C[C@@H](NC(=O)NCc2ccccc2)C1	?	-26%[70.6 µM]	3%[88.5 µM]	?	?	.	.	.	.
O=C(NCCc1ccc(Cl)cc1)c1ccc2nnc(-c3ccc(Cl)cc3)n2c1	?	.	5%	?	.	.	.	.	.
CCC(O)C(=O)N1CCc2onc(-c3ccc(-c4ccccc4)cc3)c2C1 (stereo not given)	?	11µM*	4%	?	i	24µM*	24µM*	?	24µM*
Cc1ccc(-c2nnc3ccc(NC4CCC4)nn23)nc1	?	-11%[70.6 µM]	i	?	i	.	.	.	.
CNC(=O)C1CCCN1Cc1ccc(-c2cncnc2)cc1 (stereo not given)	-9%[138 µM]	.	i	-13%[172 µM]	.	.	.	.	.
O=[S+]([O-])(NCC1CN(Cc2cccc(Cl)c2)CC12CN(c1ccccc1)C2)c1ccccc1 (stereo not given)	?	-8%	0%	?	i	.	.	.	.
FC(F)(F)CN1C2CCC1CN(c1nccc(Nc3ccccc3Cl)n1)C2	?	.	-25%	?	.	.	.	.	.
COc1ccc(NC(=O)c2cccc3c2CCN3C(=O)c2ccc(F)cc2)c(OC)c1	?	18µM*	?	32µM*	i	24µM*	24µM*	-12%	22µM*
Cc1ccc(CNC(=O)C2CCN(c3cc(C(F)(F)F)ncn3)CC2)cc1	-24%	13µM*	-8%	?	i	24µM*	22µM*	2%	19µM*
Cn1cnc(S(=O)(=O)N2CCC(Cc3nncn3CC3CC3)C2)c1 (stereo not given)	-7%	1%	i	0%	i	.	.	.	.
Cc1cccc(NC(=O)Cn2c(N(C)Cc3ccccc3)nc(C)cc2=O)c1	?	20µM*	2%	?	i	22µM*	22µM*	-2%	22µM*
COCCNC(=O)CNC(=O)c1ccc(-c2cccc(C(F)(F)F)c2)cc1	?	.	i	?	.	.	.	.	.
Cc1ccc(C(=O)NC2CCN(Cc3cccc(-c4cccs4)c3)CC2)cc1	-29%	.	-4%	?	.	.	.	.	.
CN(Cc1cnc2ccccc2c1)C(=O)c1ccc(CCC(C)(C)O)cc1	?	2.5µM*	?	40µM*	i	5.4µM*	6.9µM*	3%	3.9µM*
Cc1ccc(C2Cn3nnc(-c4nc(C5CCCCC5)no4)c3CO2)c(C)c1 (stereo not given)	-30%	?	-13%	?	i	14µM*	14µM*	-1%	1%
C=CCC1(CO)CCCN(CCOc2ccc(C)cc2Cl)C1 (stereo not given)	?	-1%	i	?	i	.	.	.	.
Cc1cc(Cl)ccc1-c1ccc(CNC2CN(C(=O)OC(C)(C)C)C2)cc1	?	.	1%	?	.	22µM*	22µM*	-1%	19µM*
CC1(COc2cccnc2)COc2ccc(C(=O)N3CCN(c4ccccn4)CC3)cc2N1 (stereo not given)	?	6.3µM*	i	?	i	6.9µM*	7.7µM*	2%	5.4µM*
CCn1c2c(c(=O)n1-c1ccccc1)CCN(C(=O)c1ccc(Oc3ccccc3)cc1)C2	?	8.9µM*	-13%	?	i	8.6µM*	11µM*	0%	7.7µM*
COC[C@@H]1CN(C(=O)Cc2c[nH]c3ccccc23)C[C@H]1c1nc(C)no1	-3%	3%	i	4%	i	.	.	.	.
O=C(NC1CCOCC1)c1ccc2c(c1)OCCN(c1cccc(OC(F)(F)F)c1)C2	?	?	-11%[88.5 µM]	32µM*	i	40µM*	?	4%[86.2 µM]	44µM*
CN(Cc1ccc(F)cc1)c1ccc2ncc(Nc3ccnc(N4CCOCC4)c3)n2n1	?	10µM*	i	?	i	25µM*	16µM*	-3%[86.2 µM]	18µM*
COC(=O)c1ccc(NC(=O)N2CC(Oc3cccc(-c4nc(C)no4)c3)C2)cc1	?	13µM*	-16%	?	i	24µM*	24µM*	-1%	24µM*
C[C@]1(CO)[C@H]2Cc3sc(NC(=O)c4ccc(F)cc4)nc3[C@@H](CC(=O)Nc3ccccc3)[C@]2(C)CC[C@H]1O	-4%	-13%	-25%	-26%	?	.	.	.	.
Cc1ccc(NC(=O)N2CC(C(=O)N(C)C)C3(CCOCC3)C2)cc1Cl (stereo not given)	-2%	1%	i	1%	i	.	.	.	.

Source: PubChem (National Center for Advancing Translational Sciences (NCATS))
